These results are taken from PubChem BioAssay (Tox21).

Results filed as inconclusive are left out. A call without a number means that no potency is given here. Active and inactive are the calls of the source. Calls come from the whole dose curve; as a rule, active = well fitted cell-killing curve with a large enough effect in the repeat runs; inconclusive = weak or mixed curves, or effect the other way; inactive = flat fitted curve, though single readings scatter.
Potency is the fitted concentration of half-maximal effect.

This assay is described as follows: qHTS assay to identify small molecule agonists of the sonic hedgehog signaling (Shh) pathway - cell viability counter screen (AID 1259366). Note: nearly all actives have a fitted effect of over 50% in size. Particulars: NIH/3T3 Gli1-Luc viability, CellTiter-Fluor, 24 h; series mostly up to 92.4 µM. The text has this:
National Center for Advancing Translational Sciences [NCATS]
NIH Chemical Genomics Center [NCGC]
U.S. Environmental Protection Agency [EPA]
National Institutes of Environmental Health Sciences [NIEHS]
National Toxicology Program [NTP]
U.S. Food and Drug Administration [FDA]
The sonic hedgehog (Shh) pathway is essential for normal embryonic development. Dysregulation of the Shh pathway can cause severe developmental defects in organs. Therefore chemicals that interfere with the pathway are potential developmental toxicants. A cell line designated 3T3Gli1-Luc (DMB/OARSA/CFSAN/FDA, Laurel, MD), a NIH/3T3 derived clone containing stably integrated Gli1-Luc reporter is used to detect chemical interference of the Shh pathway, by changes in the expression of the firefly Luc gene under the control of the Gli1 transcriptional response element. This cell line was used to screen Tox21 libraries for identifying and prioritizing the potential developmental toxicants that interfere Shh pathway. The cytotoxicity of the compounds was tested in parallel by measuring the cell viability using CellTiter-Fluor assay system (Promega, Madison, WI) in the same wells.
Tox21 Assay Protocol Summary:
3T3 Gli1-Luc cells were dispensed at 2,000 per well in 5uL of culture medium into white solid bottom 1536-well plates (Greiner Bio-One, Monroe, NC) using a Multidrop Combi (Thermo Scientific, Waltham, MA) dispenser. The assay plates were incubated at 37 C and 5% CO2 for 4hr, and then 23nL of compounds dissolved in DMSO and positive control were transferred using a Pintool station (Wako, San Diego, CA). The assay plates were incubated at 37C and 5% CO2 for 24hr. For viability read, after 23hr of compound treatment, 1uL of CellTiter-Fluor reagent (Promega Corporation, Madison, WI) was added to each well of the assay plates using Flying Reagent Dispenser (FRD, Aurora Discovery, San Diego, CA) and incubated the assay plates at 37C for 1hr. The fluorescence signal was quantified using a ViewLux plate reader (Perkin Elmer, Shelton, CT).
On the technique in general: Quantitative high-throughput screening tests each substance at several concentrations.
In the case of `CCCCCCCCCCCCN1CCCCCC1=O`, the Potency entry was “inactive”.
On the same count and under the same terms, under `O=C(c1ccc(F)cc1)C1CCN(CCn2c(=S)[nH]c3ccccc3c2=O)CC1` stands “inactive”; under `CC(=O)c1cccc([N+](=O)[O-])c1`, “inactive”.
In the case of `COc1cc(Cl)c(OC)cc1N`, the Potency entry was “inactive”.
Take `Cc1[nH]c(C)c(Cl)c(=O)c1Cl`: the viability change, negative = cytotoxic is 6.9% [at 19 µM] (inactive).
As to `C[Si](C)(CCCN)O[Si](C)(C)CCCN`, the Potency entry is “inactive”.
Turning to `N=c1ccn2c(n1)O[C@H]1[C@H](O)[C@@H](CO)O[C@H]12`, the Potency entry was “inactive”.
With `Clc1ccc2c(c1)CCc1cccnc1C2=C1CCNCC1`, the Potency is 11.9 µM (active).
For the molecule `CC[N+](C)(CC)CCOC(=O)C(O)(c1ccccc1)C1CCCCC1` (stereo not given), the Potency result is “inactive”.
With `Nc1ccc([N+](=O)[O-])c(C(F)(F)F)c1`, the Potency result was “inactive”.
Still for that read-out and setting: under `CC(C)(C)OCC1CO1` (stereo not given) stands “inactive”; under `CCOC(=O)C1=C[C@]2(CC)CCCN3CCc4c(n1c1ccccc41)[C@@H]32`, “inactive”; under `Cc1nn(C)c(Oc2ccccc2)c1/C=N/OCc1ccc(C(=O)OC(C)(C)C)cc1`, “inactive”.
On the same count and under the same terms, to `CCCCCCCC/C=C\CCCCCCCC(=O)OCC` belongs “inactive”.
Consider `c1cc(CCCc2ccncc2)ccn1`, for which the Potency entry was “inactive”.
With `O=C(O)c1ccc(-n2nc(-c3ccccc3O)nc2-c2ccccc2O)cc1`, the Potency result was “inactive”.
With `CCCCc1ncc(/C=C(\Cc2cccs2)C(=O)O)n1Cc1ccc(C(=O)O)cc1`, the Potency result is “inactive”.
The same measure, in the same setting: under `COc1ccc(S(=O)(=O)N2C(=O)[C@@](c3ccccc3OC)(N3C[C@H](O)C[C@H]3C(=O)N(C)C)c3cc(Cl)ccc32)c(OC)c1` stands 8.63 µM (active).
Take `CCOc1ccc(N=Nc2ccc(/C=C/c3ccc(N=Nc4ccc(OCC)cc4)cc3S(=O)(=O)O)c(S(=O)(=O)O)c2)cc1`: the Potency is 30.2 µM (active).
Consider `CCCCC(CC)COC(=O)COc1ccc(Cl)cc1Cl` (stereo not given), for which the Potency entry was “inactive”.
The same measure, in the same setting: under `CCOC(=O)C(=O)CCc1ccccc1` stands “inactive”; under `C/C=C/C=C/CO`, “inactive”.
Consider `O=C1[C@H]2CCCC[C@H]2C(=O)N1CCCCN1CCN(c2nsc3ccccc23)CC1`, for which the Potency was 15 µM (active).
Regarding `CCN(CC)c1ccc2c(-c3ccccc3C(=O)O)c3ccc(=[N+](CC)CC)cc-3oc2c1`, the Potency is 4.33 µM (active).
In the case of `COc1ccc(C)cc1[N+](=O)[O-]`, the Potency result is “inactive”.
For `OCc1cc(C(O)CNCCCCCCOCCCCc2ccccc2)ccc1O` (stereo not given), the Potency is 3.76 µM (active).
Take `c1ccc(-c2ccccn2)nc1`: the Potency result was “inactive”.
Turning to `NCc1ccccc1Sc1ccccc1CO`, the Potency result was “inactive”.
The same measure, in the same setting: under `C=C(C)C(=O)OCC` stands “inactive”.
For `CCCCCC[C@@H](O)C/C=C\CCCCCCCC(=O)OC`, the Potency result was “inactive”.
For `Brc1c2ccccc2c(Br)c2ccccc12`, the viability change, negative = cytotoxic is 2.56% [at 8.39 µM] (inactive).
With `O=S(=O)(Oc1ccc(Cl)cc1)c1ccccc1`, the Potency entry is “inactive”.
For `O=C(Nc1ccc(S(=O)(=O)N2CCOCC2)cc1)c1cc(Cl)ccc1NS(=O)(=O)c1ccc(Cl)s1`, the Potency entry was “inactive”.
Same read-out and setting: to `C=C(C)C(=O)OCCO` belongs “inactive”; to `CC(C)CC(=O)C1C(=O)c2ccccc2C1=O`, “inactive”.
As for `Nc1cccc(S(=O)(=O)c2cccc(N)c2)c1`, the Potency entry was “inactive”.
On to `C[N+]1(C)CCC(OC(=O)C(O)(c2ccccc2)C2CCCC2)C1` (stereo not given), for which the Potency entry was “inactive”.
Take `O=C(OCCc1ccccc1)c1ccccc1`: the Potency entry is “inactive”.
Regarding `CN(Cc1ccc(C(C)(C)C)cc1)Cc1cccc2ccccc12`, the Potency result is “inactive”.
In the case of `C=C1[C@H]2CC[C@@H]3[C@H]2C(C)(C)CCC[C@]13C`, the Potency entry is “inactive”.
